In PubChem BioAssay:
Where “and” joins values, the source holds several entries; their conditions need not be identical. Equal entries are not always repeated. Calls of active or inactive are those of the source.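 How the source made its calls: active means compounds whose cell count with miR-34 switched on is under 0.7 times the count with it off; inactive means the rest.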

Test: sensitizers of A549 cells to miR-34 induction, primary screen, imaging, A549 dox-inducible miR-34, nuclei and caspase counts (AID 1347080); further: test concentration not given here
Conditions: A549 miR-34 inducible, Hoechst nuclei count, 48 h; hits give low values; cell number ratio, induced over uninduced
For `COC1C(OC(C)=O)CC(=O)OC(C)CC=CC=CC(O)C(C)CC(CC=O)C1OC1OC(C)C(OC2C[C@@](C)(OC(=O)CC(C)C)C(O)C(C)O2)C(N(C)C)C1O` (some centres not stated), the fold change was 1.04 (inactive).
For `CCN1CCCC1CNC(=O)c1c(O)c(Cl)cc(Cl)c1OC` (configuration not stated), the fold change was 1.02 (inactive).
In the case of `CC1COc2c(C3(N)CC3)c(F)cc3c(=O)c(C(=O)O)cn1c23` (configuration not stated), the fold change is reported as 0.951 (inactive).
In the case of `CC1CC2C3CC(F)C4=CC(=O)C(Cl)=C[C@]4(C)[C@@]3(F)C(O)C[C@]2(C)[C@@]1(O)C(=O)CO` (some centres not stated), the fold change is reported as 0.952 (inactive).
With `CC1CCC2C(C)C(OC(=O)CCC(=O)O)OC3O[C@@]4(C)CCC1[C@]32OO4` (some centres not stated) the fold change was 0.992 (inactive).
In the case of `COc1cc(CNC(=O)CCCCC=CC(C)C)ccc1O`, the fold change is reported as 0.954 (inactive).
For `CC(C)(C)NC(=O)C1CCC2C3CCC4NC(=O)C=C[C@]4(C)C3CC[C@]12C` (some centres not stated), the fold change was 0.939 (inactive).
In the case of `CCCCC(=O)N(Cc1ccc(-c2ccccc2-c2nn[nH]n2)cc1)C(C(=O)O)C(C)C` (configuration not stated), the fold change is reported as 0.925 (inactive).
With `CC(=O)OC1CC2CCC3C(CC[C@@]4(C)C3CC([N+]3(C)CCCCC3)C4OC(C)=O)[C@@]2(C)CC1N1CCCCC1` (some centres not stated) the fold change was 0.934 (inactive).
With `C[C@]12CCC3c4ccc(O)cc4CCC3C1CCC2O` (some centres not stated) the fold change was 1.11 (inactive).
In the case of `CN1CCc2cc(Cl)c(O)cc2C(c2ccccc2)C1` (configuration not stated), the fold change is reported as 0.944 (inactive).
In the case of `CC1CC2C3CCC4=CC(=O)C=C[C@]4(C)[C@@]3(F)C(O)C[C@]2(C)C1C(=O)CO` (some centres not stated), the fold change is reported as 0.805 (inactive).
With `COc1cccc2c1C(=O)c1c(O)c3c(c(O)c1C2=O)C[C@@](O)(C(=O)CO)CC3OC1CC(N)C(O)C(C)O1` (some centres not stated) the fold change was 0.969 (inactive) and 1 (inactive).
For `OCC1OC(n2cnc3c(NC4CCCC4)nc(Cl)nc32)C(O)C1O` (configuration not stated), the fold change was 0.88 (inactive).
With `CC=CC(=O)N(CC)c1ccccc1C` the fold change was 0.962 (inactive).
In the case of `CC1=C(C(=O)O)N2C(=O)C(NC(=O)C(N)c3ccccc3)C2SC1` (configuration not stated), the fold change is reported as 0.933 (inactive).
For `CC(C)OC(=O)CCCC=CCC1C(O)CC(O)C1CCC(O)CCc1ccccc1` (configuration not stated), the fold change was 1 (inactive).
For `OCC1OC(n2cnc3c(NC4CCCC4O)ncnc32)C(O)C1O` (configuration not stated), the fold change was 0.907 (inactive).
For `COc1cc(C=Cc2ccc(O)cc2)cc(OC)c1`, the fold change was 0.943 (inactive).
For `COc1ccc(CCCOc2cc(CCn3ccnc3)ccc2OC)cc1`, the fold change was 1.41 (inactive).
For `NC(C(=O)NC1C(=O)N2C(C(=O)O)=C(Cl)CSC12)c1ccccc1` (configuration not stated), the fold change was 1.39 (inactive).
In the case of `C[C@]12C=CC(=O)C=C1CCC1C2C(O)C[C@@]2(C)C1CC[C@]2(O)C(=O)COC(=O)CCC(=O)O` (some centres not stated), the fold change is reported as 0.962 (inactive).
With `CC#C[C@]1(O)CCC2C3CCC4=CC(=O)CCC4=C3C(c3ccc(N(C)C)cc3)C[C@@]21C` (some centres not stated) the fold change was 0.84 (inactive).
For `COCc1c(C(C)C)nc(C(C)C)c(C=CC(O)CC(O)CC(=O)O)c1-c1ccc(F)cc1` (configuration not stated), the fold change was 1.06 (inactive).
With `COC(=O)C[C@](O)(CCCC(C)(C)O)C(=O)OC1C(OC)=C[C@]23CCCN2CCc2cc4c(cc2C13)OCO4` (some centres not stated) the fold change was 0.85 (inactive).
With `CCOC(=O)O[C@]1(C(=O)OCCl)CCC2C3CCC4=CC(=O)C=C[C@]4(C)C3C(O)C[C@@]21C` (some centres not stated) the fold change was 0.961 (inactive).
In the case of `Nc1ncnc2c1ncn2C1OC(CO)CC1O` (configuration not stated), the fold change is reported as 0.896 (inactive).
With `C=C1C(=CC=C2CCC[C@@]3(C)C2CCC3C(C)C=CC(O)C2CC2)CC(O)CC1O` (some centres not stated) the fold change was 1.02 (inactive).
In the case of `CC1CN(CCCn2c3ccccc3c3ccccc32)CC(C)N1` (configuration not stated), the fold change is reported as 0.806 (inactive).
For `CC(C)(C)NC(=O)C1CC2CCCCC2CN1CC(O)C(Cc1ccccc1)NC(=O)C(CC(N)=O)NC(=O)c1ccc2ccccc2n1` (configuration not stated), the fold change was 1.12 (inactive).
In the case of `O=C(OC1C(Oc2ccccc2COC(=O)C2(O)C=CCCC2=O)OC(CO)C(O)C1O)c1ccccc1` (configuration not stated), the fold change is reported as 0.897 (inactive).
In the case of `O=c1cnn(C2OC(CO)C(O)C2O)c(=O)[nH]1` (configuration not stated), the fold change is reported as 1.77 (inactive).
With `O=C(OC1CC2CC3CC(C1)N2CC3=O)c1c[nH]c2ccccc12` (configuration not stated) the fold change was 0.871 (inactive).
For `COCC1=C(C(=O)OC(C)OC(=O)OC(C)C)N2C(=O)C(NC(=O)C(=NOC)c3csc(N)n3)C2SC1` (configuration not stated), the fold change was 0.946 (inactive).
With `C=CC1=C(C(=O)O)N2C(=O)C(NC(=O)C(=NO)c3csc(N)n3)C2SC1` (configuration not stated) the fold change was 0.914 (inactive).
In the case of `CC(=O)[C@@]1(O)CCC2C3CC(C)C4=CC(=O)CC[C@]4(C)C3CC[C@@]21C` (some centres not stated), the fold change is reported as 0.817 (inactive).
For `C=CCc1ccccc1OCC(O)CN[C@]1(C)CCC[C@H](C(C)(C)NC(=O)CBr)C1` (some centres not stated), the fold change was 0.814 (inactive).
